This note sets out measurements from PubChem BioAssay.

Experiment [1] is described as follows: anti-His antibody binders, primary screen, artefact control for SMM control protein annotation, biochemical, small-molecule microarray, 635 nm fluorescence (AID 1128).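 Also: score merges feature fluorescence with signal-to-noise for each printed compound spot.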 The settings on record: anti-His Alexa647 antibody binding, higher = more signal.
Experiment [2] concerns Human papillomavirus type 1a E7 protein (residues 1-88). Briefly: HPV1a E7 small-molecule binders, primary screen, biochemical, small-molecule microarray, residues 1-88, 635 nm (AID 1129). The settings on record: small-molecule microarray binding, fluorescence 635 nm; higher = more signal.
Experiment [3] concerns the target Focal adhesion kinase 1 (Homo sapiens) (UniProt Q05397). Briefly: small-molecule microarray binders of FAK, primary screen, biochemical, 635/667 nm fluorescence, BSA, DTT (AID 1130).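 Also: composite of spot emission at 667 nm and signal to noise over triplicate slides.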 The settings on record: PTK2 binding, 635 nm fluorescence, higher = more signal.
Experiment [4] has as its system Fibrinogen (Alexa647-labelled). Briefly: fibrinogen binders on compound microarrays, profiling panel, artefact control for SMM control-protein annotation, biochemical, small-molecule microarray, 635/667 nm fluorescence (AID 1131).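 Also: z-score merges 667 nm fluorescence with per-spot signal-to-noise over triplicate slides.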 The settings on record: fibrinogen-A647 binding fluorescence, higher = more signal.
Experiment [5] has as its target Follistatin (Homo sapiens) (UniProt P19883). Briefly: follistatin binders on small-molecule microarrays, primary screen, biochemical, small-molecule microarray, 635/667 nm fluorescence (AID 1132). The settings on record: FST binding, 635 nm fluorescence, higher = more signal.
Experiment [6] addresses Fibroblast growth factor 2 (Homo sapiens) (UniProt P09038). Briefly: FGF2 binders on small-molecule microarrays, primary screen, biochemical, small-molecule microarray, 635/667 nm fluorescence (AID 1133). The settings on record: small-molecule microarray binding, FGF2, fluorescence 635/667; higher = more signal.
A short description of experiment [7]: mitochondrial membrane potential change in A549 cells, profiling panel, cell-based, JC-1 fluorescence, basal, 24 h, 100 nL (AID 1138).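 Also: A549 lung adenocarcinoma cells under basal conditions with no added stimulus; test concentration not given here.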 The settings on record: higher = more signal.
A further experiment has as its system Lefty1. Briefly: Lefty1 binders on small-molecule microarrays, primary screen, biochemical, small-molecule microarray, 635/667 nm fluorescence (AID 1139). The settings on record: small-molecule microarray binding, fluorescence 635/667; higher = more signal.
In experiment [8] the test system is wheat germ agglutinin (Triticum aestivum), Alexa647-labelled. Briefly: wheat germ agglutinin binders on compound microarrays, profiling panel, artefact control for SMM control-protein annotation, biochemical, small-molecule microarray, 635/667 nm fluorescence (AID 1140).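 Also: score merges 667 nm feature emission with signal to noise over triplicate slides.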 The settings on record: WGA-A647 binding, 635 nm fluorescence, higher = more signal.
Experiment [9] concerns the target Luciferin 4-monooxygenase (Photinus pyralis) (UniProt P08659). Briefly: firefly luciferase enzyme inhibitors, primary screen, biochemical, luminescence, purified enzyme, 2006 set (AID 1141).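 Also: cell-free assay with purified firefly luciferase at 100 ng per well in PBS; test concentration not given here.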 The settings on record: SteadyGlo luminescence, 30 min, higher = more signal, called active from +8 up or from −8 down.
The test system of experiment [10] is Wnt5a (protein binding on small-molecule microarray). Briefly: Wnt5a binders on small-molecule microarray, primary screen, biophysical, 635/667 nm fluorescence (AID 1142).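 Also: fluorescence read at 667 nm with signal to noise per printed feature.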 The settings on record: 635 nm fluorescence, higher = more signal.
A short description of experiment [11]: cell viability in Huh7 cells, primary screen, cytotoxicity control for HCV replication inhibitor project, CellTiter-Glo luminescence, basal, 48 h (AID 1143).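 Also: Huh7 hepatoma cells carrying a hepatitis C replication reporter with no stimulus; test concentration not given here.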 The settings on record: Huh7 HCV replicon, higher = more signal, called active from +8 up or from −8 down. For orientation: Cellular ATP, detected with luciferase, serves as a proxy for viable cell number.

Experiment [12] is described as follows: P. aeruginosa biofilm formation inhibitors, primary screen, PAO1 strain, BacTiter-Glo luminescence, LB-PBS (AID 1144). The settings on record: 12 h, higher = more signal.
The nature of experiment [13]: CREB reporter modulators without forskolin, primary screen, cell-based, PC12, CRE-LacZ reporter, unstimulated (AID 1145). The settings on record: no forskolin, luminescence, 4.5 h, higher = more signal, called active from +8 up or from −8 down.
The nature of experiment [14]: CREB reporter modulators under forskolin, primary screen, cell-based, PC12, CRE-LacZ reporter, forskolin-stimulated (AID 1146).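 Also: PC12 cells with 6xCRE LacZ reporter stimulated by forskolin 10 µM; beta-galactosidase reporter signal reflecting CREB driven transcription.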 The settings on record: luminescence, 4.5 h, higher = more signal, called active from +8 up or from −8 down.
The target in experiment [15] is Streptavidin (Streptomyces avidinii) (UniProt P22629). Briefly: streptavidin binders on small-molecule microarray, primary screen, artefact control for SMM compound annotation, biophysical, 635/667 nm fluorescence (AID 1147).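 Also: signal reflects streptavidin binding to arrayed compounds as a control protein.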 The settings on record: streptavidin binding, higher = more signal.
Chain of Streptavidin (Streptomyces avidinii) (P22629 whole entry, looked up): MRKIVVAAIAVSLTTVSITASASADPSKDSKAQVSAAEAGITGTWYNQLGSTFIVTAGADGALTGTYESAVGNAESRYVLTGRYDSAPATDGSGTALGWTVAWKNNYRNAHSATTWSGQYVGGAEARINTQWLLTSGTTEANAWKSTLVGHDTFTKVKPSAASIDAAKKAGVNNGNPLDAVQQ
Experiment [16] in a line: small-molecule binders of probe aInhba, primary screen, biochemical, small-molecule microarray, 635/667 nm fluorescence (AID 1148).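 Also: score merges 667nm spot fluorescence with signal-to-noise for antibody binding to printed compounds.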 The settings on record: higher = more signal.
Experiment [17] has as its target Torsin-1A (Homo sapiens) (UniProt O14656). Briefly: torsin A binders from cell lysate, primary screen, small-molecule microarray, wild-type, 635/667 nm (AID 1149). The settings on record: COS7 hTOR1A-WT lysate, 635 nm fluorescence, higher = more signal.
For experiment [18] the target is unchanged. Briefly: small-molecule binders of mutant TOR1A in lysate, primary screen, cell lysate, small-molecule microarray, COS7 lysate, 635/667 nm fluorescence (AID 1150).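 Also: score pools 667 nm emission and signal to noise measuring lysate protein binding.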 The settings on record: COS7 hTOR1A mutant lysate, 635 nm fluorescence, higher = more signal.
Experiment [19] relates to Sonic hedgehog protein (Shh). Briefly: small-molecule binders of Shh protein, primary screen, biochemical, small-molecule microarray, 635/667 nm fluorescence (AID 1151).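 Also: Shh protein binding to compounds spotted on small-molecule microarray slides; score combines spot fluorescence intensity with signal-to-noise across triplicate slides.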 The settings on record: small-molecule microarray binding, 635 nm fluorescence; higher = more signal.

Calls of active or inactive are those of the source. Unless noted, no rule for the calls is given here.

Chain of Follistatin (Homo sapiens) (P19883 whole entry, looked up): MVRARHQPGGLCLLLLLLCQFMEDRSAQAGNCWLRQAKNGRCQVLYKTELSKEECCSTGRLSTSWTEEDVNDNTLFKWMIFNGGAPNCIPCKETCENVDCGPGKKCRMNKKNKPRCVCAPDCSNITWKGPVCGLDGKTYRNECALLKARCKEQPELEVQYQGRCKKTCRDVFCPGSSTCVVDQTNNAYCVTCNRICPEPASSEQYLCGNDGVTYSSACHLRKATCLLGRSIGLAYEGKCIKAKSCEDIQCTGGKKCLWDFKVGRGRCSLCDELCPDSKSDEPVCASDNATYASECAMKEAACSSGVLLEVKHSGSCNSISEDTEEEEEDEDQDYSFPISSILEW
Chain of Focal adhesion kinase 1 (Homo sapiens) (Q05397 whole entry, looked up): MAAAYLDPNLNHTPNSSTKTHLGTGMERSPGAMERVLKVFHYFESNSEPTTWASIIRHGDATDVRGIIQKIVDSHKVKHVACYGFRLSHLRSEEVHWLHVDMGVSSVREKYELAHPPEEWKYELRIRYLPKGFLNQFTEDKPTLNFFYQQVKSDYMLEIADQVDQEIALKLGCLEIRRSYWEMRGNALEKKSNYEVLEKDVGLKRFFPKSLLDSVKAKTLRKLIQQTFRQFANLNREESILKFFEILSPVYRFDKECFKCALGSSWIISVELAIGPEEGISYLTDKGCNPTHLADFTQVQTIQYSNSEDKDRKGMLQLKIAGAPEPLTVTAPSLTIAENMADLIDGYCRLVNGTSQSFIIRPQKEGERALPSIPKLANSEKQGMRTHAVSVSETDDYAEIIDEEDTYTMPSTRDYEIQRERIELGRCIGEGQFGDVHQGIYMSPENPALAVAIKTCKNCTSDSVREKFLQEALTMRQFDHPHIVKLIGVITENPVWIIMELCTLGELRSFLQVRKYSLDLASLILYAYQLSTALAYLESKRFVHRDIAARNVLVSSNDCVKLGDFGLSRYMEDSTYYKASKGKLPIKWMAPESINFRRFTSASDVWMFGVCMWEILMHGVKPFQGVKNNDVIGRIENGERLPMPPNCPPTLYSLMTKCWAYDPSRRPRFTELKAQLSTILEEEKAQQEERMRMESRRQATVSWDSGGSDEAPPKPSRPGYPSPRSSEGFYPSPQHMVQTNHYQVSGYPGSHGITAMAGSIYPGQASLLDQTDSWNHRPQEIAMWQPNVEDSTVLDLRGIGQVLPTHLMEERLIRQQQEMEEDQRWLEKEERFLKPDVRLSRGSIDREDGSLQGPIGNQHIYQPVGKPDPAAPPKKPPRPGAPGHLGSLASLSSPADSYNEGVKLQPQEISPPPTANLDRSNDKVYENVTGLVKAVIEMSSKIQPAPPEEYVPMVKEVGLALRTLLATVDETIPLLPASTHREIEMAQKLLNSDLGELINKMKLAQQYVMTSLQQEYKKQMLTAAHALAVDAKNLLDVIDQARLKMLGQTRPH
Chain of Torsin-1A (Homo sapiens) (O14656 whole entry, looked up): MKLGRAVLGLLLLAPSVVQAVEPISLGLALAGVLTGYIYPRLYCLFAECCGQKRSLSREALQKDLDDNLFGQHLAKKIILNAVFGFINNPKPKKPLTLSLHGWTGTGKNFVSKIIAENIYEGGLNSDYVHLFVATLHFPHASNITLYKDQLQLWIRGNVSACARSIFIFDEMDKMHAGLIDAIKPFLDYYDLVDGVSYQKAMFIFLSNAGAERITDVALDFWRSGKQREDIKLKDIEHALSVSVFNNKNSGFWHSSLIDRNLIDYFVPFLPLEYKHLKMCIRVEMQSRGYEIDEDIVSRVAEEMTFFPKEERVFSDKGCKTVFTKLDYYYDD
Chain of Fibroblast growth factor 2 (Homo sapiens) (P09038 whole entry, looked up): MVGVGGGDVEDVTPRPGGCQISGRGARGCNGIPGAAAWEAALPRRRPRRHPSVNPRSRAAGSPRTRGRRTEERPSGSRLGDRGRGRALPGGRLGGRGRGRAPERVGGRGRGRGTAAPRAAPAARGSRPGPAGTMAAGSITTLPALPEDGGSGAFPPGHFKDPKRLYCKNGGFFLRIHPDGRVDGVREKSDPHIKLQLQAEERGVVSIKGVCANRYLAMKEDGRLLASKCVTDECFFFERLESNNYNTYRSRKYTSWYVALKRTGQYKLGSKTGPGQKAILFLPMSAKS
Chain of Luciferin 4-monooxygenase (Photinus pyralis) (P08659 whole entry, looked up): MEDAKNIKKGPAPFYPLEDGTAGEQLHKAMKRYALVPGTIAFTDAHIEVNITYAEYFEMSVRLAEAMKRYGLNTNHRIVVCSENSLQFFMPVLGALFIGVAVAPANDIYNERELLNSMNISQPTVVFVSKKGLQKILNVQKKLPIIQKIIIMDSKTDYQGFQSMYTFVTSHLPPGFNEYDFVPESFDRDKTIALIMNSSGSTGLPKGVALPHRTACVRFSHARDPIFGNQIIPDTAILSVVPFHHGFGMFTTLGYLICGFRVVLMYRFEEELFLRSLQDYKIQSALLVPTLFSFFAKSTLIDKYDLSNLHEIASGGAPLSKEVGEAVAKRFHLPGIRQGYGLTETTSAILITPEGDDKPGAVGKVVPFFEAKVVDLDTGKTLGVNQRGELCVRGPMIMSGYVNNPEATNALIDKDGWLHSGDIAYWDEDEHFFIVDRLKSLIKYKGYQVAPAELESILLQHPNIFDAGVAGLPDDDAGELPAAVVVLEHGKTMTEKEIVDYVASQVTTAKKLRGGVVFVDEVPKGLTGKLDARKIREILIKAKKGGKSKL

With `COc1cc2c(cc1OC)CN(C(=O)[C@@H]1[C@H]3C(=O)O[C@H](c4ccccc4)[C@H](c4ccccc4)N3[C@H](c3ccc(O)cc3)[C@@]13C(=O)Nc1ccc(C#CCNC(N)=O)cc13)CC2`, the composite z-score in [1] was determined as 0.474; in [2] it was 0.69; in experiment [3] it was 0.484; in [4], 0.43; in experiment [5] it was 1.29; in experiment [6], 0.302. The composite z-score with Lefty1 is 0.837; in experiment [8], 0.607; in experiment [10] it was 0.147; in experiment [15] it was 0.239; in [16], -0.101; with Torsin-1A (Homo sapiens) [17], -0.0899. Further, the figures for the composite z-score (with Torsin-1A (Homo sapiens) [18]; in experiment [19]) were -0.0351 and 0.946, respectively. The z-score in experiment [7] is -0.876; in experiment [9] it was 0.696 (inactive); in experiment [11], 0.311 (inactive); in experiment [12] it was 0.347 (inactive); in experiment [13], 0.182 (inactive); in [14] it was 0.445 (inactive).
For the molecule `CCCC=C(CCC)[C@@H](NS(=O)(=O)c1cccc2cccnc12)c1ccc(C(=O)OC)cc1`, the composite z-score was found to be 1.4 in experiment [1]; 0.36 in experiment [2]; 0.542 in experiment [3]; 0.395 in [4]; 1.31 in [5]; 0.33 in experiment [6]. Also, the composite z-score was 0.162 with Lefty1; -0.0663 in [8]; 3.01 in [10]; 0.358 in experiment [15]; 2.04 in experiment [16]; 0.361 with Torsin-1A (Homo sapiens) [17]. Besides, the composite z-score with Torsin-1A (Homo sapiens) [18] was 0.0731; in experiment [19], -0.187. Besides, the z-score was 0.0272 in [7]; 2.48 (inactive) in experiment [9]; -0.0811 (inactive) in experiment [11]; -0.124 (inactive) in experiment [12]; -1.13 (inactive) in experiment [13]; 0.0608 (inactive) in experiment [14].
Turning to `CCOc1cc(C(O)C2C=CC3C(=O)NC(=O)C3N2Nc2ccccn2)ccc1O` (stereo not given), the composite z-score was 0.227 in experiment [1]; 0.255 in [2]; -0.0976 in [3]; -0.32 in experiment [4]; 0.262 in [5]; 0.835 in experiment [6]. The composite z-score with Lefty1 is -0.0684; in experiment [8], -0.298; in experiment [10], 0.342; in experiment [15] it was 0.171; in [16], -0.158; in the experiment with Torsin-1A (Homo sapiens) [17], -0.0106. Further, the figures for the composite z-score (with Torsin-1A (Homo sapiens) [18]; in experiment [19]) were 0.12 and -0.476, respectively. The z-score is 0.208 in experiment [7]; 0.25 (inactive) in experiment [9]; 0.961 (inactive) in experiment [11]; 0.543 (inactive) in experiment [12]; -0.333 (inactive) in experiment [13]; 0.153 (inactive) in [14].
Consider `CN(C)CCCN1C(=O)[C@@]2(Cc3ccccc31)c1ccccc1C(=O)N(Cc1ccccc1)[C@H]2c1ccc(CO)cc1`, for which the composite z-score was -0.201 in experiment [1]; -0.153 in experiment [2]; -0.0553 in [3]; 0.385 in [4]; 0.375 in experiment [5]; 0.144 in experiment [6]. For the same molecule, the composite z-score was 0.122 in the experiment with Lefty1; 0.111 in experiment [8]; -0.173 in experiment [10]; -0.394 in experiment [15]; -0.128 in experiment [16]; -0.158 in the experiment with Torsin-1A (Homo sapiens) [17]. Moreover, the figures for the composite z-score (with Torsin-1A (Homo sapiens) [18]; in experiment [19]) were -0.105 and 0.463, respectively. The z-score is -0.548 in experiment [7]; 1.09 (inactive) in [9]; -5.06 (inactive) in experiment [11]; -1.74 (inactive) in [12]; -0.491 (inactive) in experiment [13]; -0.665 (inactive) in experiment [14].
In the case of `CC(C)NC(=O)[C@@H]1c2ccccc2C(=O)N(Cc2cc(C(F)(F)F)cc(C(F)(F)F)c2)[C@H]1c1ccc(CO)cc1`, the composite z-score amounted to 0.913 in [1]; 1.16 in [2]; 0.528 in experiment [3]; 0.936 in experiment [4]; 1 in experiment [5]; 0.507 in [6]. Besides, the composite z-score in the experiment with Lefty1 was found to be 0.312; in experiment [8], 0.375; in experiment [10], 0.133; in [15], 0.0544; in experiment [16], 0.136; with Torsin-1A (Homo sapiens) [17] it was 0.275. In addition, the composite z-score with Torsin-1A (Homo sapiens) [18] stood at 0.0913; in experiment [19], 0.646. The z-score in [7] was 1.98; in experiment [9], 0.487 (inactive); in experiment [11], 0.0274 (inactive); in experiment [12] it was 0.71 (inactive); in experiment [13] it was 0.0279 (inactive); in experiment [14] it was 0.296 (inactive).
